Records with an inconclusive call do not appear. Activity calls are given as the source filed them. Unless noted, calls come from the whole dose curve; as a rule, active = well fitted curve in the direction sought with a large enough effect; inconclusive = small, poorly fitted or top-dose-only effect, or another doubt; inactive = no such curve, though single readings can be large; an effect the other way counts as inactive or inconclusive.
Tests used:
[1] = target: Lysosomal acid glucosylceramidase (Homo sapiens) (UniProt P04062); experiment: Glucocerebrosidase-p2 (AID 348; in the data active = potency below about 10 µM; note: potency is the fitted concentration of half-maximal effect); details: purified GBA, blue fluorogenic substrate, 40 min
Sequence of Lysosomal acid glucosylceramidase (Homo sapiens) (P04062 whole entry, looked up): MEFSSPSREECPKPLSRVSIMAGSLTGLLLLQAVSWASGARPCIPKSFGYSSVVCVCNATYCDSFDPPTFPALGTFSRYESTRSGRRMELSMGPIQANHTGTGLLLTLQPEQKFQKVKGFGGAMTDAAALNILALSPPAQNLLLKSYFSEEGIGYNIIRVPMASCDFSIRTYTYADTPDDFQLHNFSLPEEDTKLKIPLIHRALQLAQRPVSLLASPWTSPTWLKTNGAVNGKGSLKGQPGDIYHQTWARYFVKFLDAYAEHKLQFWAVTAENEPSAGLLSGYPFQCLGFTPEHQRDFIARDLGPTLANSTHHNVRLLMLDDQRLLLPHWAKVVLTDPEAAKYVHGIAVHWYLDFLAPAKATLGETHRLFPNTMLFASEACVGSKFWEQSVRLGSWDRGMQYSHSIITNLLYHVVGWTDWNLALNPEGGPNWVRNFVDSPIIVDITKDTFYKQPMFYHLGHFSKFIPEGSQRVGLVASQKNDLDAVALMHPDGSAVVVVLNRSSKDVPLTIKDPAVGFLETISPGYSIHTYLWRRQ
Method in brief: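 Normal human glucocerebrosidase (0.2 nM) with blue fluorogenic substrate (80 uM final) in citrate/phosphate pH 5.9 with 10mM sodium taurocholate, 0.01% tween-20; 40 min RT, NaOH/glycine stop; fluorescence Ex 365/Em 440; AC50 from a titration from 0.6 nM upwards.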

[2] = AP1 Signaling Pathway (AID 357; active = well fitted curve in either direction with a large enough effect, not every such curve was filed as active;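 note: ME-180 reporter cells stimulated with EGF at its EC50 level; % is set by controls: 0 for no effect and ±100 for the full control effect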); details: ME-180 AP-1-bla reporter, EGF-induced, beta-lactamase ratio, 5 h; at 7.69 µM (top of the series) unless noted
Method in brief: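 Cells are seeded overnight, exposed to compound titrations and an EC50 level of EGF for 5 hours at 37 °C, then loaded with CCF4 dye for 2.5 hours. Beta-lactamase activity under the AP-1 element is read as a blue/green ratio.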

[3] = target: Cytochrome P450 1A2 (Homo sapiens) (UniProt P05177); experiment: p450-cyp1a2 (AID 410; calls by dose curve; note: potency is the fitted concentration of half-maximal effect); details: recombinant CYP1A2, luciferin-ME demethylation, luminescence; series mostly up to 57 µM
Sequence of Cytochrome P450 1A2 (Homo sapiens) (P05177 whole entry, looked up): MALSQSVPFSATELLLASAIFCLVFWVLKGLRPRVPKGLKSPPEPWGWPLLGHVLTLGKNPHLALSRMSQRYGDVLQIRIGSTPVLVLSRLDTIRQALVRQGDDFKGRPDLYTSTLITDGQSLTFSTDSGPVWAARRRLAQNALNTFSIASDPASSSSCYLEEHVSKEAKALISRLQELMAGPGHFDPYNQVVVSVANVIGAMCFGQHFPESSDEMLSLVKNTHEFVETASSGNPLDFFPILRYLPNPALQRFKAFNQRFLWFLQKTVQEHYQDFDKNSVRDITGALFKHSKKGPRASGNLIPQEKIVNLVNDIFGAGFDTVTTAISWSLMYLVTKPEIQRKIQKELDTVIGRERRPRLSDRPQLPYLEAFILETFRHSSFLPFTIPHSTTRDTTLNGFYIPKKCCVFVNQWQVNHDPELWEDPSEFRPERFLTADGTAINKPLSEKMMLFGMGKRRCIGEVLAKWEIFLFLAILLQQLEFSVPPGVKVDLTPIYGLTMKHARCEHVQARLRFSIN
Method in brief: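 20nM CYP1A2, 100uM Luciferin-ME (=Km), 100mM KPO4; cpd 10 min RT; +NADPH regen, 60 min RT; stop/detect 20 min; luminescence. Normalized to furafylline 57 uM = full inhibition.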

[4] = NFAT Signaling Pathway (AID 444; active = well fitted curve in either direction with a large enough effect, not every such curve was filed as active;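 note: carbachol stimulus at about its EC50 of 1 µM final; % is set by controls: 0 for no effect and ±100 for the full control effect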); details: Jurkat NFAT-bla M1, carbachol, beta-lactamase ratio, 5 h; at 7.69 µM (top of the series) unless noted
Method in brief: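 Jurkat cells carrying an NFAT-driven β-lactamase reporter and co-transfected muscarinic M1 receptor were treated with compound plus carbachol (1 uM final, an EC50 level) for 5 h at 37 °C. CCF4 loading followed for 1 h at RT; 460/530 nm ratio gave %activity.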

[5] = Stat Signaling Pathway (AID 446; active = well fitted curve in either direction with a large enough effect, not every such curve was filed as active;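 note: ME-180 cervical cancer cells given 40 pM IL-6 alongside compound; SIE-controlled beta-lactamase reporter measured as 460/530 nm FRET emission ratio; % is set by controls: 0 for no effect and ±100 for the full control effect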); details: ME-180 SIE beta-lactamase reporter, IL-6 stimulated, 5 h; at 7.69 µM (top of the series) unless noted
Method in brief: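 Overnight-plated ME-180 cells bearing a STAT Inducible Element beta-lactamase reporter; 5 h co-exposure to compound and 40 pM IL-6; values normalized to 300 pM IL-6 and 125 nM JAK inhibitor controls.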

[6] = target: Glucocorticoid receptor (Homo sapiens) (UniProt P04150); experiment: GR-GFP Redistribution (AID 450;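 active = compounds whose dose series gives a full or clear partial fitted curve of increased nuclear translocation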; note: potency is the fitted concentration of half-maximal effect); details: U2OS GR-GFP nuclear translocation, laser cytometry, 2 h
Sequence of Glucocorticoid receptor (Homo sapiens) (P04150 whole entry, looked up, the tested form may be a part): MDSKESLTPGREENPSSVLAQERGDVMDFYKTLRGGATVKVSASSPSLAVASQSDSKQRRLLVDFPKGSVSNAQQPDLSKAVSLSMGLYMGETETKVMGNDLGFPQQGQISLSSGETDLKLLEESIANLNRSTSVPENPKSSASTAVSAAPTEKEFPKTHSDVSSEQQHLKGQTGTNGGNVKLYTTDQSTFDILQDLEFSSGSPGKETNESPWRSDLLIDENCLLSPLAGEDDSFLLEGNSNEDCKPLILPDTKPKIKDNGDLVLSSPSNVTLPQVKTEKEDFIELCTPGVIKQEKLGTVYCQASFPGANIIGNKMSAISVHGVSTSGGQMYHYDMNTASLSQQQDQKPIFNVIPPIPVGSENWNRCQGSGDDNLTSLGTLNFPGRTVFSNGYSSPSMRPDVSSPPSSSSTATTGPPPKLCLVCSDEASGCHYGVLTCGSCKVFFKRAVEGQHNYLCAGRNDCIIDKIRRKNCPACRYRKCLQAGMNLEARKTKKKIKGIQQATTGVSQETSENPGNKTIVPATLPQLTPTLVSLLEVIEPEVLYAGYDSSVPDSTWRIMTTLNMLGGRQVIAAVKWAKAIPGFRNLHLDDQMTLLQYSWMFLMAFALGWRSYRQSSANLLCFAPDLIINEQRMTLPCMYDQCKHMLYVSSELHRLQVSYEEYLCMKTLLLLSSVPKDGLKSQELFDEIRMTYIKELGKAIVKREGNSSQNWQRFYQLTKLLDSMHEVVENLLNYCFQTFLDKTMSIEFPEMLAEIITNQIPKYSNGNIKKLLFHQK

[7] = target: Glucocorticoid receptor (Homo sapiens) (UniProt P04150); experiment: GR-EFC Redistribution (AID 451; calls by dose curve; note: potency is the fitted concentration of half-maximal effect); details: CHO-K1 GR-EFC translocation, beta-gal luminescence, 2 h
Method in brief: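 CHO-K1 cells stably expressing nuclear-localized β-gal enzyme acceptor and GR fused C-terminally to the enzyme donor fragment; ligand-driven nuclear translocation restores β-gal by complementation. Compounds titrated up to 46 uM final, 2 h at 37 °C; luminescence read.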

[8] = target: Mitogen-activated protein kinase 10 (Mus musculus) (UniProt Q61831); experiment: JNK3 AlphaScreen Assay (AID 530; active = well fitted curve in either direction with a large enough effect, not every such curve was filed as active;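 note: kinase came from lysate of stimulated human HepG2 cells; signal reports phosphorylation of biotinylated GST-cJun 1-79 at Ser73 with 10 µM ATP; % is set by controls: 0 for no effect and ±100 for the full control effect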); details: JNK3 lysate, c-Jun phosphorylation; series mostly up to 57.1 µM
Method in brief: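 Biotinylated GST-cJun(1-79) served as substrate for JNK3 in HepG2 lysates stimulated with IL-1beta and TNF-alpha. ATP was 10 uM final, pH 7.6. Ser73 phosphorylation was quantified by AlphaScreen (680 nm excitation).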

[9] = target: 3',5'-cyclic-AMP phosphodiesterase 4B (Homo sapiens) (UniProt Q07343); experiment: qHTS Assay for Inhibitors of PDE-IV (AID 607; active = well fitted activation curve with a large enough effect in the main read-out, with a control signal flat, not every such curve was filed as active; note: % of control where 0% means no effect); details: HEK293 ACTOne CNG channel cells, membrane potential fluorescence; series mostly up to 22.9 µM
Sequence of 3',5'-cyclic-AMP phosphodiesterase 4B (Homo sapiens) (Q07343 whole entry, looked up): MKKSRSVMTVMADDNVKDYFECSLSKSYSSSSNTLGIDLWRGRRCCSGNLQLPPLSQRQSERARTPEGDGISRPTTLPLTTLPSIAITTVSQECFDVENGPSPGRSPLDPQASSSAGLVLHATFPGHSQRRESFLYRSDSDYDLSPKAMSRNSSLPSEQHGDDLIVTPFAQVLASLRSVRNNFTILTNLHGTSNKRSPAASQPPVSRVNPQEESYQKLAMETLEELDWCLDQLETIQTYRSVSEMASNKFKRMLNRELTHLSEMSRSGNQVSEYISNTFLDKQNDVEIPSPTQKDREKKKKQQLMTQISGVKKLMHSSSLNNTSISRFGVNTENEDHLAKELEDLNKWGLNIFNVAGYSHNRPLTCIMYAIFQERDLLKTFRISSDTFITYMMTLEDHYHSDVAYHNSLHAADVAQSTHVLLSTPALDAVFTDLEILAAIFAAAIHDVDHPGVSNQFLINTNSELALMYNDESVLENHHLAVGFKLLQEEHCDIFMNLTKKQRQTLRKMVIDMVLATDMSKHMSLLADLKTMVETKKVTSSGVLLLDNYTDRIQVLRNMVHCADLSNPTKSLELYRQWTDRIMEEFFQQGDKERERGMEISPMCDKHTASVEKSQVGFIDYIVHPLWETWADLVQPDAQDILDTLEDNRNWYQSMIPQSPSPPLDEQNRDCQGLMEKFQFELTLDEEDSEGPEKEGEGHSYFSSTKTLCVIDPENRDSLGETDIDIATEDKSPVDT
Method in brief: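 Live HEK293 cells with a modified cyclic nucleotide-gated (CNG) channel report intracellular cAMP via membrane-potential dye fluorescence (ex 535/em 590 nm). Endogenous PDE-IV was targeted. Compounds were tested at up to 22.9 uM final; RO 20-1724 100 uM served as control.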

[10] = target: Cytochrome P450 3A4 (Homo sapiens) (UniProt P08684); experiment: qHTS Assay for Activators of Cytochrome P450 3A4 (AID 885); details: recombinant CYP3A4, Luciferin-PPXE luminescence, 60 min; series mostly up to 57.1 µM; note: nearly all actives have a fitted effect of over 65% in size
Sequence of Cytochrome P450 3A4 (Homo sapiens) (P08684 whole entry, looked up): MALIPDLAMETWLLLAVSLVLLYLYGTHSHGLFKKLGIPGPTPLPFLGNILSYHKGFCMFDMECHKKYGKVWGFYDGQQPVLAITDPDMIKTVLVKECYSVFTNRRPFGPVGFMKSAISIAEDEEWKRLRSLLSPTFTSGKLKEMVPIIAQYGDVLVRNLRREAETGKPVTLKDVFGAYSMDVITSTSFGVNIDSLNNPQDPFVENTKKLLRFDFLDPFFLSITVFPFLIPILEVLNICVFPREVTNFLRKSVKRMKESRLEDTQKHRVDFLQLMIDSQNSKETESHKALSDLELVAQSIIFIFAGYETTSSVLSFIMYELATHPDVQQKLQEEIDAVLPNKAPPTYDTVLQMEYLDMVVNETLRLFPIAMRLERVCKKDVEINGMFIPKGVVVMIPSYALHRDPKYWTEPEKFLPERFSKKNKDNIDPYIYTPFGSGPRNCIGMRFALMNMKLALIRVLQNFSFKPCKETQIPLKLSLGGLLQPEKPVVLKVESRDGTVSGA
Method in brief: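 Using 20nM recombinant human CYP3A4 in potassium phosphate (200mM), substrate Luciferin-PPXE at 25uM, luminescent luciferin detection followed a 60-min RT NADPH reaction; data scaled to 57 uM ketoconazole.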

[11] = qHTS Assay for Lipid Storage Modulators (AID 1519; calls by dose curve); details: Drosophila S3 cells, BODIPY lipid droplet/cell ratio, laser cytometry, cells loaded with oleic acid; for activity change, negative = inhibition: at 57.5 µM (top of the series)
Method in brief: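 Cells seeded at 5,000 per well were treated with compounds over a concentration series and loaded with oleic acid (400 uM, as added). Lipid droplet fluorescence (488 nm excitation, 500-530 nm channel) was read by laser-scanning cytometry and normalized to 20 uM Triacsin C.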

[12] = target: Dual specificity protein kinase CLK4 (Homo sapiens) (UniProt Q9HAZ1); experiment: qHTS Assay for Inhibitors of CDC-like Kinase 4 (Kinase-Glo Assay) (AID 1770); details: recombinant Clk4, Kinase-Glo ATP depletion luminescence; series mostly up to 66.7 µM; note: nearly all actives have a fitted effect of over 65% in size; note: potency is the fitted concentration of half-maximal effect
Sequence of Dual specificity protein kinase CLK4 (Homo sapiens) (Q9HAZ1 whole entry, looked up): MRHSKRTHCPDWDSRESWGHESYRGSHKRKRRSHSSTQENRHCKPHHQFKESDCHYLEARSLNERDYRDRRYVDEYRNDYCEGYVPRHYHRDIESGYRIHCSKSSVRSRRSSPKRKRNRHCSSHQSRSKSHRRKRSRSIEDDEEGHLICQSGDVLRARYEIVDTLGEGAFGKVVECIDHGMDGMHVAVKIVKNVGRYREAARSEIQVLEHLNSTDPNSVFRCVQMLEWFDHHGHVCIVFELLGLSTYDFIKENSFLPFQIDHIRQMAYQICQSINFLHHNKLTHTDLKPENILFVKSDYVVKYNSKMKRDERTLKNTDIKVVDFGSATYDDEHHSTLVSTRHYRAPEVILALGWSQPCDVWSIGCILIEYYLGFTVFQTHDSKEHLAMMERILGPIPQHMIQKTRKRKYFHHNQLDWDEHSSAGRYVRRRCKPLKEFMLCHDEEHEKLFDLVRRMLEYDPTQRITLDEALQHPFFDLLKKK
Method in brief: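 Clk4 25 nM, RS peptide 100 uM, ATP 1 uM, pH 7.5 Tris, 10 mM MgCl2, 2.5 mM DTT; 4.5 h RT; ATP depletion read by Kinase-Glo luminescence.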

[13] = target: Dual specificity protein kinase CLK4 (Homo sapiens) (UniProt Q9HAZ1); experiment: qHTS Assay for Inhibitors of CDC-like Kinase 4 (ADP-Glo Assay) (AID 1771); details: recombinant CLK4, ADP-Glo luminescence; series mostly up to 80 µM; note: nearly all actives have a fitted effect of over 70% in size; note: potency is the fitted concentration of half-maximal effect
Method in brief: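 25 nM Clk4, 100 uM RS peptide, 1 uM ATP (final); 2 mM MgCl2, 0.5 mM EGTA, 2.5 mM DTT, 0.01% Triton X-100; 1 hr RT. ADP-Glo readout: ATP depletion 45 min, conversion/luciferase 30 min, luminescence.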

[14] = target: Ubiquitin carboxyl-terminal hydrolase 1 (Homo sapiens) (UniProt O94782); experiment: Inhibitors of USP1/UAF1: Pilot qHTS (AID 504865); details: purified USP1/UAF1, Ub-rhodamine cleavage fluorescence; series mostly up to 54.9 µM;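 note: rhodamine fluorescence freed from ubiquitin-rhodamine substrate followed over time; top concentration of the series differs between compounds; % is set by controls: 0 for no effect and ±100 for the full control effect; nearly all actives have a fitted effect of over 35% in size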
Sequence of Ubiquitin carboxyl-terminal hydrolase 1 (Homo sapiens) (O94782 whole entry, looked up): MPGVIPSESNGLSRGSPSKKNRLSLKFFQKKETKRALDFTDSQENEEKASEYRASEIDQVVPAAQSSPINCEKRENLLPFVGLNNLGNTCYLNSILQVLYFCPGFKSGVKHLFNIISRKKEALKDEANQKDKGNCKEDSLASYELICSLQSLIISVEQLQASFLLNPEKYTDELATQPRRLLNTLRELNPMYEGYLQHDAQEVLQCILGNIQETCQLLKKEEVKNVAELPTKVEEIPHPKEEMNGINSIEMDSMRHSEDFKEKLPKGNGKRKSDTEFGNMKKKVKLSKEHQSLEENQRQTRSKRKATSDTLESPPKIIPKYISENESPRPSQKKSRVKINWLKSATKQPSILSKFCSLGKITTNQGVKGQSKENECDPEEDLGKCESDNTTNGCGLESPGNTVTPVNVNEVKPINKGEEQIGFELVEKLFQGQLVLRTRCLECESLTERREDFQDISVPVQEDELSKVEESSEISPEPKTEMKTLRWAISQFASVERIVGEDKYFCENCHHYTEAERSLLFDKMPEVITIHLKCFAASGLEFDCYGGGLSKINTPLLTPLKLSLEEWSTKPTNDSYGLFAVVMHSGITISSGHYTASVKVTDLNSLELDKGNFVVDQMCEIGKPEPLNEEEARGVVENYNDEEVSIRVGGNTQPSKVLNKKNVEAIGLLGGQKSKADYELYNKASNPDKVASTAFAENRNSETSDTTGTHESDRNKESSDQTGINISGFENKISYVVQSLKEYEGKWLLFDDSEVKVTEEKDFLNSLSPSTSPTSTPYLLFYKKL
Method in brief: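 Enzyme-free wells gave the negative control, while test wells held 1nM USP1/UAF1 preincubated with compound for 15 min at room temperature. Ub-Rho at 150nM final started the reaction, and fluorescence at 480/540 nm was recorded kinetically.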

[15] = Primary qHTS for small molecule stabilizers of the endoplasmic reticulum resident proteome: Secreted ER Calcium Modulated Protein (SERCaMP) assay (AID 1508630); details: SH-SY5Y GLuc-SERCaMP (Gaussia luciferase released on ER calcium loss) secretion, thapsigargin, luminescence; series mostly up to 38.4 µM; note: % is set by controls: 0 for no effect and ±100 for the full control effect
Method in brief: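 The SH-SY5Y reporter protocol was run at 3 concentrations up to 38.3 uM (primary) or 11 concentrations (follow-up): 16 h compound, 100 nM thapsigargin for 4 h, then extracellular luciferase luminescence.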

[16] = target: Cytochrome P450 2C9 (Homo sapiens) (UniProt P11712); experiment: qHTS Assay for Inhibitors and Substrates of Cytochrome P450 2C9 (AID 883); details: recombinant CYP2C9, luciferin-H luminescence, 60 min; series mostly up to 57.1 µM; note: % is set by controls: 0 for no effect and ±100 for the full control effect; nearly all actives have a fitted effect of over 60% in size
Sequence of Cytochrome P450 2C9 (Homo sapiens) (P11712 whole entry, looked up): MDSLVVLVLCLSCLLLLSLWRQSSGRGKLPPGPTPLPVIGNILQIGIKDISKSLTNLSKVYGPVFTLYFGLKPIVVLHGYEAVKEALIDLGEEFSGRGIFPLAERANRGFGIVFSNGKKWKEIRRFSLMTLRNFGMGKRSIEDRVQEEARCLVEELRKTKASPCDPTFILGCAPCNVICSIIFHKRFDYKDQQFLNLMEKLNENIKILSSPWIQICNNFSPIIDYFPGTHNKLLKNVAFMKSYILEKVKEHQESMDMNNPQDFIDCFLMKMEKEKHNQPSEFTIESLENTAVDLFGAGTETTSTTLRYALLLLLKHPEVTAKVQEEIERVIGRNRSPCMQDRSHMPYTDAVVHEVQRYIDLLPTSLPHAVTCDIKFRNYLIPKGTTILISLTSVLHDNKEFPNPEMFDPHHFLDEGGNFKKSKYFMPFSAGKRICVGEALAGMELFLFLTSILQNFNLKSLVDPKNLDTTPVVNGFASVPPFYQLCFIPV
Method in brief: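 CYP2C9 deoxyluciferin hydroxylation, 37C, 60 min with NADPH regeneration; 10nM enzyme, 100uM Luciferin-H (KM). Glo detection reagent stopped reaction; luminescence normalized to sulphaphenazole (57uM) full inhibition.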

[17] = target: Cytochrome P450 3A4 (Homo sapiens) (UniProt P08684); experiment: qHTS Assay for Inhibitors and Substrates of Cytochrome P450 3A4 (AID 884); details: recombinant CYP3A4, Luciferin-PPXE luminescence; series mostly up to 57.1 µM; note: potency is the fitted concentration of half-maximal effect; nearly all actives have a fitted effect of over 50% in size
Method in brief: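 Luminescent readout of luciferin produced by CYP3A4 (20 nM) dealkylation of Luciferin-PPXE, 25 uM (its KM). NADPH-driven reaction ran 60 min at RT after 10 min compound preincubation; data scaled to 57 uM ketoconazole as 100% inhibition.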

[18] = qHTS Assay for Identification of Small Molecule Agonists for Hypoxia Response Element Signaling Pathway (AID 914; active = well fitted activation curve with a large enough effect in the signal ratio, with a control signal flat, not every such curve was filed as active; the % refers to the signal ratio; note: potency is the fitted concentration of half-maximal effect); details: ME-180 (cervical carcinoma) HRE-bla reporter, beta-lactamase ratio, CoCl2, 17 h; activation: stronger effect = higher value
Method in brief: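 Compounds in a titration series were added to ME-180 reporter cells alongside an EC50 level of CoCl2. After 17 hours, beta-lactamase activity was read as the 460nm/530nm emission ratio of CCF4, giving AC50 values.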

[19] = measured here: cell count channel max response
[20] = measured here: lipid channel max response

CN(C)C(=O)c1ccc(-c2cc(NCc3cccnc3)ncn2)cc1
inactive: Potency [1] > 11.4 µM | activity change, negative = inhibition [2] 11.8% | activity change, negative = inhibition [4] 21.1% | activity, negative = inhibition [5] 21.7% | Potency [6] > 46 µM | Potency [7] > 46 µM | outcome [8] | Potency [9] | Potency [10] | activity change, negative = inhibition [11] 3.91% | Potency [14] | Potency [15]
active: Potency [3] 20 µM | Potency [12] 15.8 µM | Potency [13] 14.1 µM
24.7%: max response [11, 19]
22.9%: max response [11, 20]

CN1CCN(c2ncc3nc(-c4cc(F)cc(F)c4)c(=O)n(C4CC4)c3n2)CC1
12.5%: max response [11, 20]
active: Potency [3] 15.8 µM
inactive: Potency [1] > 11.4 µM | activity change, negative = inhibition [2] -8.53% | activity change, negative = inhibition [4] -23.1% | Potency [6] > 9.22 µM | Potency [7] > 46 µM | outcome [8] | Potency [9] | Potency [10] | activity change, negative = inhibition [11] 1.65% | Potency [12] | Potency [13] | Potency [14] | Potency [15]
12.3%: max response [11, 19]

CC(=O)NCCNc1ncncc1-c1ccccc1C
23%: max response [11, 20]
active: Potency [3] 25.1 µM | Potency [17] 2.51 µM
17.2%: max response [11, 19]
inactive: Potency [1] > 11.4 µM | activity change, negative = inhibition [2] 10.6% | activity change, negative = inhibition [4] 5.27% | activity, negative = inhibition [5] 8.22% | Potency [6] > 46 µM | Potency [7] > 46 µM | outcome [8] | Potency [9] | activity change, negative = inhibition [16] 19.5% [at 2.29 µM] | Potency [10] | activity change, negative = inhibition [11] 6.81% | Potency [12] | Potency [13] | Potency [14] | Potency [15]

CS(=O)(=O)Nc1cccc(-c2ccc3ncnc(NCCN4CCOCC4)c3c2)c1
inactive: Potency [1] > 11.4 µM | activity change, negative = inhibition [2] -17.6% | activity, negative = inhibition [5] 2.22% | Potency [6] > 46 µM | Potency [7] > 46 µM | outcome [8] | Potency [9] | Potency [10] | activity change, negative = inhibition [11] -0.458% | Potency [14] | Potency [15]
-4.37%: max response [11, 19]
-8.3%: max response [11, 20]
active: Potency [3] 25.1 µM | Potency [12] 8.91 µM | Potency [13] 8.91 µM

CCNc1ncc2nc(-c3cn(C)c4ccccc34)c(=O)n(Cc3cccc(OC)c3)c2n1
16.9%: max response [11, 20]
active: Potency [3] 12.6 µM | Potency [17] 3.98 µM | Potency [18] 1.58 µM
15.6%: max response [11, 19]
inactive: Potency [1] > 11.4 µM | activity change, negative = inhibition [2] 0.603% | activity change, negative = inhibition [4] 5.19% | Potency [7] > 46 µM | outcome [8] | Potency [9] | Potency [10] | activity change, negative = inhibition [11] 2.75% | Potency [12] | Potency [13] | Potency [14] | Potency [15]
